Many of the other results were omitted from the sample, so hits are more common in it than they were.
Pf Dd2 inh = inhibitors of Plasmodium falciparum Dd2 growth; Potency, µM (top dose mostly 28.9 µM), hits mostly inhibitors; P. falciparum Dd2 growth, SYBR Green, 72 h; AID 1347417; 120,000 tested, 4.3% active; active = well fitted inhibition curve with a large enough effect; also: nearly all actives have a fitted effect of over 65% in size
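Infected erythrocytes (Dd2, 0.3% parasitemia, 2.5% hematocrit final) are added to compound in RPMI-1640/Albumax II medium, grown 72 h at 37C in low oxygen, then lysed with saponin/Triton-X containing SYBR Green and read by fluorescence.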
Each line names hits and unclear results; the compound was inactive in the other large screens.

NCc1cccc(-c2cc(F)cc(F)c2)c1	Pf Dd2 inh 10µM
COc1ccc(C2C=C(c3ccccc3)Nc3nc(NC(=O)c4cccc([N+](=O)[O-])c4)nn32)cc1 (configuration not stated)	Pf Dd2 inh 8.9µM
COc1ccc(Cl)cc1C(=O)N1CCCN(c2cc(-c3ccc(Br)cc3)[nH]n2)CC1	none
O=C(N1CCC(n2cc(-c3nc(C4CC4)no3)nn2)C1)C1(c2ccccc2)CC1 (configuration not stated)	none
O=S(=O)(c1ccc2nc(Nc3ccc(F)cc3)ccc2c1)N1CCCC1	none
OCC1(CN2CCCC2)CCN(C/C=C/c2ccccc2)CC1	Pf Dd2 inh 7.1µM
Cc1ccc(-c2noc(CNC(N)=O)n2)nn1	none
CN(C)c1ccc(CN2Cc3[nH]cnc3C[C@H]2c2nc(-c3ccccc3)no2)cc1	none
CC1CCCCN1Cc1c(O)ccc2c(=O)c(-c3ccc(Cl)cc3)c(C(F)(F)F)oc12 (configuration not stated)	Pf Dd2 inh 10µM
CC1CCN(C(=O)CSc2nnc(-c3ccccc3Cl)o2)CC1	none
CN1CCN(C)c2cnc(-c3ccc(C(=O)N(C)C)cc3)cc2C1	none
COc1cccc(C(=O)N[C@H]2[C@H](O)[C@H](O)C[C@@H]2c2cccnc2)c1	none
CC(C)c1ccc(CN2CCCC(O)(CN3CCSCC3)C2=O)cc1 (configuration not stated)	none
Cc1cnc(C(=O)N2CC3CC(C2)[C@@H]2CCCC(=O)N2C3)cn1 (some centres not stated)	none
COc1ccc2[nH]c3c(c2c1)CCNC31CCN(C(=O)c2ccncc2)CC1	none
COCCCNc1nc(-c2c(C)noc2C)cc2cc(C(C)C)oc12	none
COC(=O)c1ccc2nc(C[C@@H]3C[C@@H](C(C)C)[C@H](CNC(=O)CN(C)C)C=C3C)[nH]c2c1	none
CN(C)S(=O)(=O)N1CCC2(CCCN(Cc3ccc(F)c(F)c3)C2=O)C1 (configuration not stated)	none
O=CN1CCC(n2cnc3cccnc32)CC1	none
COc1ccc(-c2ccccc2NC(=O)C2CCCN(Cc3cccc(F)c3F)C2)cc1 (configuration not stated)	none
COc1ccc(CN2C(=Nc3ccc(Cl)cc3)S[C@H]3[C@@H]2[C@@H](O)[C@H](O)C[C@@H]3C(N)=O)cc1	none
Cc1nn(-c2ccccc2[N+](=O)[O-])c(C)c1[C@@H]1C=C[C@@H](NCc2ccco2)C1	Pf Dd2 inh 11µM
O=C(O)CCC(=O)N1C[C@@H]2OCC(=O)N(Cc3ccccc3)[C@@H]2C1	none
Cc1ccc(-n2ncc(C(=O)NCCCN3CCCCC3)c2C2CCN(C(=O)OC(C)(C)C)CC2)c(C)c1	Pf Dd2 inh 8.9µM
COc1cccc(Nc2nc3cc(Cl)c(Cl)cc3nc2-n2nc(C)cc2C)c1	none
Cc1cc(=O)oc2cc(OCC(=O)Nc3ccc(O)c(C(=O)O)c3)ccc12	none
COc1ccc2[nH]c(=O)c(CCC(=O)N3CCCC3)cc2c1	none
Cc1ccc(Cl)cc1N1CCN(C(=O)c2ccc(NC(=O)c3nsc4ccccc34)cc2)CC1	none
O=C1CCCCC(CNC(=O)c2ccc(F)cc2)N1 (configuration not stated)	none
CN(Cc1ccc(F)cc1)C1CCc2ccccc21 (configuration not stated)	none
O=C(NC1CCN(c2cn[nH]c(=O)c2)CC1)c1ccccc1	none
COC(=O)c1cc(Cl)ccc1NC(=O)CSc1ncc(S(=O)(=O)c2ccc(Br)cc2)c(=O)[nH]1	none
COCCOC1CCOC2(CCN(C(=O)c3cc(-c4ccc(F)cc4)n[nH]3)CC2)C1 (configuration not stated)	Pf Dd2 inh 11µM
CCN1c2cc(C(=O)NCc3ccccc3)ccc2C(=O)N2CCCCCC21 (configuration not stated)	none
COc1cc(F)ccc1-c1cc(-c2c(C)noc2C)c2cncn2c1	Pf Dd2 inh 3.5µM
N#Cc1ccc(C(=O)NCc2ccc3c(c2)CCN3C(=O)c2ccc(F)cc2)cc1	Pf Dd2 inh 5µM
CNC(=O)[C@@H]1CN(C(=O)C2(c3ccc(OC)cc3)CC2)C[C@H]1COC	none
CN(C(=O)CSc1nc2ccc(NC(=O)c3cccc(F)c3)cc2s1)c1ccccc1	none
O=C(NCc1ccncc1)C1CN(Cc2ccco2)CC12CCOCC2 (configuration not stated)	none
COc1ccc(C(=O)N2CC(=O)Nc3ccc(Br)cc3C2c2ccc(F)cc2)cc1OC (configuration not stated)	none
COc1ccc(Nc2cc3c(cn2)NCCN(Cc2ccccc2)C3)cn1	none
CCOC(=O)c1sc(NC(=O)c2cc3nc(-c4ccc(Br)cc4)cc(C(F)(F)F)n3n2)c(C(=O)OCC)c1C	none
CN1CCC(C(=O)N2CCC3(CC2)CN(C(=O)c2ccc(Cl)cc2)CCO3)CC1	none
COc1cccc(CN2Cc3nc(-c4cnn(C)c4)ccc3OCC2=O)c1	none
COc1ccccc1N1CCN(CCCNC(=O)Cn2ncc3c([nH]c4ccccc43)c2=O)CC1	none
COc1ccc2cc1Nc1ccc(cc1)C[C@H](NCc1ccc(C)o1)C(=O)N(C)[C@H](C(=O)NCCC(C)C)C2	Pf Dd2 inh 1µM
Cc1ccc(C)c(CN2CCC(CNC(=O)Nc3ccc(Br)cc3F)CC2)c1	Pf Dd2 inh 8.91µM
COc1nc2nc(CCc3ccccc3)n(C)c2cc1Nc1ccncn1	none
COc1ccc(C2CC(=O)N(Cc3ccc(F)cc3)c3ccccc3S2)cc1 (configuration not stated)	none
COc1ccc(C[C@H](NC(=O)[C@@H]2C[C@H](NC(=O)Nc3cccc(SC)c3)CN2C(=O)C=C(C)C)C(N)=O)cc1	none

Compound activity as filed in PubChem BioAssay.
